By inhibition is commonly meant the relative decrease from the control value, in per cent.

Records with an inconclusive call do not appear. Active and inactive are the calls of the source.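 Rule for the calls, unless noted: active = aptamer binding inhibition above 30%, about 3 SD of noise from non-fluorescent compounds; inactive = inhibition at or below 30%.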

Here are results for four compounds from PubChem BioAssay.

The nature of test [1]: yeast TOR pathway RPL19A-GFP modulators, primary screen, cell-based, S. cerevisiae, multiplex flow cytometry (AID 1862; in the data active = percent of DMSO control GFP below about 86%;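 note: lower values mimic rapamycin by blocking the RPL19A rise seen in DMSO cells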). The conditions noted are these: S. cerevisiae RPL19A-GFP strain, flow cytometry fluorescence, 3 h; at 10 µM; stronger effect = lower value. (In general: In flow cytometry, cells or beads pass a laser one at a time.)
Test [2] can be described thus: modulators of MEP2-GFP levels in yeast, primary screen, S. cerevisiae, multiplex flow cytometry (AID 1867;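 active = GFP response, as percent of the DMSO control, above the screen-wide mean plus 3 SD, about 139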;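 note: median GFP channel fluorescence of barcode-gated MEP2-GFP cells measured by flow cytometry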). The conditions noted are these: S. cerevisiae MEP2-GFP strain, 3 h, at 10 µM, stronger effect = higher value, 100% means same as DMSO wells.
The nature of test [3]: modulators of CIT2-GFP expression in yeast, primary screen, S. cerevisiae, GFP fusion, multiplex flow cytometry (AID 1870;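 active = percent response above a set limit, the screen-wide mean plus 3 SD, cut at about 130% in these data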;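 note: barcoded CIT2-GFP strain pooled with four other GFP strains with rapamycin as positive control; median GFP fluorescence per well over plate mean of DMSO wells so 100% = DMSO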). As to conditions: 3 h, at 10 µM, stronger effect = higher value.
Test [4] is described as follows: modulators of LAP4-GFP expression in yeast, primary screen, S. cerevisiae, multiplex flow cytometry (AID 1873;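 active = GFP signal, as percent of the solvent control, above the screen mean plus 3 SD, about 149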). As to conditions: 3 h, at 10 µM, stronger effect = higher value.
A short description of test [5]: modulators of AGP1-GFP expression in yeast TOR pathway, primary screen, cell-based, multiplex flow cytometry, S. cerevisiae (AID 1887;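 active = GFP signal above the screen-wide mean plus 3 SD, that is over about 124.5% of the solvent control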;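 note: AGP1-GFP fusion strain of S. cerevisiae within a five-strain barcoded multiplex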). The conditions noted are these: 3 h, at 10 µM, stronger effect = higher value.
Test [6] can be described thus: inhibitors of CD8+ T cell-vesicle binding, pilot screen, LFA-1/ICAM-1 modulator project, MLPCN validation set, flow cytometry (AID 2523;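 active = response below a set limit, under 55% cells CD8-positive and vesicle-bound, and CD8 cells' 90th-percentile brightness under 279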;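 for vesicle binding response: mean PE anti-B7-1 fluorescence of CD8+ cells relative to row control; 100% = QL9-loaded vesicles with DMSO vehicle in the same plate row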). As to conditions: 2C mouse CD8+ T cells, at 7 µM, stronger effect = lower value; double positive events: measured here: CD8+/vesicle+ event percentage.
The target in test [7] is Integrin beta-1 (Homo sapiens) + Integrin alpha-4 (Homo sapiens) (UniProt P13612+P05556). The experiment in a line: inhibition of HUTS-21 binding to VLA-4, pilot screen, VLA-4 allosteric modulator project, U937 cells, HUTS-21 mAb, flow cytometry, validation set (AID 2674;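 active = inhibition above 50%, about 3 SD of the validation set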;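 note: antibody binding induced by the VLA-4 ligand LDV present at three times its Kd; 0% = LDV ligand with antibody and no compound and 100% = antibody without LDV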). As to conditions: HUTS-21 LIBS mAb binding, at 6.7 µM, stronger effect = higher value, binding induced by LDV ligand.
Integrin beta-1 (Homo sapiens) + Integrin alpha-4 (Homo sapiens), sequence (P05556 whole entry, looked up): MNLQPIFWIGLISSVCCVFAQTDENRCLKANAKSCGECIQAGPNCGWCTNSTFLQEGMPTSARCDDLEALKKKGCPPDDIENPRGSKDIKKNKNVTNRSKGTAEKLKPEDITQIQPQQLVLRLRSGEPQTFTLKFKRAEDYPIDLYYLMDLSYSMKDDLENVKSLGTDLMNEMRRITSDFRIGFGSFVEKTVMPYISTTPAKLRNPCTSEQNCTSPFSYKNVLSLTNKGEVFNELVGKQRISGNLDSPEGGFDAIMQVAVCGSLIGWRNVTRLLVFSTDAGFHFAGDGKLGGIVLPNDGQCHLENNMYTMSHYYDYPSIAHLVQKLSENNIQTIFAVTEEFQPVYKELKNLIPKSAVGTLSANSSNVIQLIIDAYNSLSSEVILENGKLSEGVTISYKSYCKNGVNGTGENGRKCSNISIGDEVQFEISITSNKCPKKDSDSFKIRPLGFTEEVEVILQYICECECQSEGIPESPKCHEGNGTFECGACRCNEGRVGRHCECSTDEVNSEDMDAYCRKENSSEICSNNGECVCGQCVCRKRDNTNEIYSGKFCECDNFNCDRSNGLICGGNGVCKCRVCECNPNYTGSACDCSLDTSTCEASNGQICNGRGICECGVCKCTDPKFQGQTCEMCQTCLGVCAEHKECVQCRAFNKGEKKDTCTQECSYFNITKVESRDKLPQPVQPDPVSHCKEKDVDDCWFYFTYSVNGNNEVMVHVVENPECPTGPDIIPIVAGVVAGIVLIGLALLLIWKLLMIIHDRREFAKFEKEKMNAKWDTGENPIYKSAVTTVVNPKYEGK
Integrin beta-1 (Homo sapiens) + Integrin alpha-4 (Homo sapiens), sequence (P13612 whole entry, looked up): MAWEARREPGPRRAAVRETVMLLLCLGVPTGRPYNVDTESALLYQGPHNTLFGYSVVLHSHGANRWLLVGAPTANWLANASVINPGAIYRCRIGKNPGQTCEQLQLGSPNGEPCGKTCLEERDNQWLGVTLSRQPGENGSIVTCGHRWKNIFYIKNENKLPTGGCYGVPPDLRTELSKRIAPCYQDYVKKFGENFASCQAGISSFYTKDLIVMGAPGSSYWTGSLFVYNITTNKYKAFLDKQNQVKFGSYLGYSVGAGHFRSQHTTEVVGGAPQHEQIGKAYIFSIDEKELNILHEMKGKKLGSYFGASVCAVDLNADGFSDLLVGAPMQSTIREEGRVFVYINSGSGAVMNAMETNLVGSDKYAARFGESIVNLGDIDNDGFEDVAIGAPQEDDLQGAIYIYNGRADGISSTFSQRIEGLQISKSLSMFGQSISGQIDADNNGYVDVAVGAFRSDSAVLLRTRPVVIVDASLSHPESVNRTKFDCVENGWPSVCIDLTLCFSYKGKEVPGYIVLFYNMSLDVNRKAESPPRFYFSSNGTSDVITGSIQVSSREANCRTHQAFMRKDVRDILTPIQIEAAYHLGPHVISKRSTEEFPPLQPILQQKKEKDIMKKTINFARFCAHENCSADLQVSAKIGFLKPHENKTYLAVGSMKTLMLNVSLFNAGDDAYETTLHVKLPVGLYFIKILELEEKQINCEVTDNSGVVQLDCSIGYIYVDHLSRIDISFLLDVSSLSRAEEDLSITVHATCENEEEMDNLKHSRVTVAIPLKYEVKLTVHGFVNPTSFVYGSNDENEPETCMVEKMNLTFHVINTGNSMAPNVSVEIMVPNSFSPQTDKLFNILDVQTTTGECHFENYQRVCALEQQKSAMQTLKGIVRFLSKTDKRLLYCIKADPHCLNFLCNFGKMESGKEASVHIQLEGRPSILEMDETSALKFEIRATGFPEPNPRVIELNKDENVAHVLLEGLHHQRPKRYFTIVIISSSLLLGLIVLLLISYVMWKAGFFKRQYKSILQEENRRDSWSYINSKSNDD

Test [8] in a line: superoxide lowering in aged yeast cells, pilot screen, validation compound set (AID 2706;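 active = superoxide response below 65% of plate, a cut near 3 SD across the whole screen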;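 note: yeast exposed to compound for one week at 30 degrees C before staining; 100% = mean of all compound wells on the same plate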). The conditions noted are these: S. cerevisiae aging, superoxide DHE fluorescence; at 10 µM; stronger effect = lower value.
For test [9], the target named is Beta-adrenergic receptor kinase 1 (Homo sapiens) (UniProt P25098). The experiment in a line: GRK2 binders displacing RNA aptamer, biochemical, validation, human GRK2, bead flow cytometry (AID 488806). As to conditions: bead-bound GRK2, FAM-aptamer displacement, at 10 µM, stronger effect = higher value.
Beta-adrenergic receptor kinase 1 (Homo sapiens), sequence (P25098 whole entry, looked up): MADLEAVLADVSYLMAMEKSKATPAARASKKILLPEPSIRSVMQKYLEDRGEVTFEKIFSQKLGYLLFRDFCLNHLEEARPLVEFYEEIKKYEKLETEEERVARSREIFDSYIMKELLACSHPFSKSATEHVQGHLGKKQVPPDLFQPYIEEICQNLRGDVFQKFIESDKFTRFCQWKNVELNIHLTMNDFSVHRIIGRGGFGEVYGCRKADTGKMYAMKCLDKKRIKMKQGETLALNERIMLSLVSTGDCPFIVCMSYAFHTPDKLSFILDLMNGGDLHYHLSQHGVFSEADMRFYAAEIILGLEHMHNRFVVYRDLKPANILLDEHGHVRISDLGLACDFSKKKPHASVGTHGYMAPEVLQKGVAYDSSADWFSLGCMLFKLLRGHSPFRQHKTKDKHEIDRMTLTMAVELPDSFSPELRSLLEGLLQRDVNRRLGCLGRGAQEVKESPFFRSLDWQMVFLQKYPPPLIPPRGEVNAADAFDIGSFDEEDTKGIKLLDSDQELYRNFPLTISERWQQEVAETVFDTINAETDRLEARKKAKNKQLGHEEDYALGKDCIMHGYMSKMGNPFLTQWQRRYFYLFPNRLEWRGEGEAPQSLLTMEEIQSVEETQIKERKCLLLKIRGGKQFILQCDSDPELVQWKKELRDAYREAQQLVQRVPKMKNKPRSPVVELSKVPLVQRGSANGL
For test [10], the target named is Beta-2 adrenergic receptor (Homo sapiens) (UniProt P07550). The experiment in a line: beta2AR agonists driving receptor internalization, pilot screen, cell-based, FAP fluorogen, flow cytometry, validation set (AID 504459;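 active = percent response above 42, roughly 3 SD of non-fluorescent test compounds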;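 note: agonist-driven loss of surface beta2AR via internalization measured by FAP dye flow cytometry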). The conditions noted are these: Am2.2-beta2AR cells, FAP surface receptor flow cytometry; at 10 µM; stronger effect = higher value.
Beta-2 adrenergic receptor (Homo sapiens), sequence (P07550 whole entry, looked up): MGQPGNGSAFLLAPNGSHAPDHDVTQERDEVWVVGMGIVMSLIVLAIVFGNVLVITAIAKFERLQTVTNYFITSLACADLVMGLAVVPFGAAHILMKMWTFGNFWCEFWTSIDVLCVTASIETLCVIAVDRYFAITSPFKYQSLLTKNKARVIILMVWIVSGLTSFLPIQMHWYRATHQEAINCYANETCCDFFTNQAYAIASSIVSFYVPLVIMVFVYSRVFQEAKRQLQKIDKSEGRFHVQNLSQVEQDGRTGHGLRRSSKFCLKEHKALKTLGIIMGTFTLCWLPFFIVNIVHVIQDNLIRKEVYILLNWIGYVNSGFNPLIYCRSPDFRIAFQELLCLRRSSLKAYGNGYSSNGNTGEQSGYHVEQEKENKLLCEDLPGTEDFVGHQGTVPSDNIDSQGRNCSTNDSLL
The target in test [11] is AP-2 complex subunit beta (Homo sapiens) (UniProt P63010). The experiment in a line: inhibitors of arrestin peptide binding to AP2, pilot screen, biochemical, validation set, GST-AP2 beads, flow cytometry (AID 504541;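 active = inhibition above 54%, about 3 SD of non-fluorescent compounds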;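 note: AP2 carries R879A mutation and is captured from E. coli lysate; bead-bound FITC arrestin peptide fluorescence measuring arrestin peptide binding to AP2; 0% = DMSO wells and 100% = excess unlabeled arrestin peptide control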). The conditions noted are these: FITC arrestin peptide, at 10 µM, stronger effect = higher value, AP2 beta2 appendage fragment, R879A mutant.
AP-2 complex subunit beta (Homo sapiens), sequence (P63010 whole entry, looked up, the tested form may be a part, one chain of several): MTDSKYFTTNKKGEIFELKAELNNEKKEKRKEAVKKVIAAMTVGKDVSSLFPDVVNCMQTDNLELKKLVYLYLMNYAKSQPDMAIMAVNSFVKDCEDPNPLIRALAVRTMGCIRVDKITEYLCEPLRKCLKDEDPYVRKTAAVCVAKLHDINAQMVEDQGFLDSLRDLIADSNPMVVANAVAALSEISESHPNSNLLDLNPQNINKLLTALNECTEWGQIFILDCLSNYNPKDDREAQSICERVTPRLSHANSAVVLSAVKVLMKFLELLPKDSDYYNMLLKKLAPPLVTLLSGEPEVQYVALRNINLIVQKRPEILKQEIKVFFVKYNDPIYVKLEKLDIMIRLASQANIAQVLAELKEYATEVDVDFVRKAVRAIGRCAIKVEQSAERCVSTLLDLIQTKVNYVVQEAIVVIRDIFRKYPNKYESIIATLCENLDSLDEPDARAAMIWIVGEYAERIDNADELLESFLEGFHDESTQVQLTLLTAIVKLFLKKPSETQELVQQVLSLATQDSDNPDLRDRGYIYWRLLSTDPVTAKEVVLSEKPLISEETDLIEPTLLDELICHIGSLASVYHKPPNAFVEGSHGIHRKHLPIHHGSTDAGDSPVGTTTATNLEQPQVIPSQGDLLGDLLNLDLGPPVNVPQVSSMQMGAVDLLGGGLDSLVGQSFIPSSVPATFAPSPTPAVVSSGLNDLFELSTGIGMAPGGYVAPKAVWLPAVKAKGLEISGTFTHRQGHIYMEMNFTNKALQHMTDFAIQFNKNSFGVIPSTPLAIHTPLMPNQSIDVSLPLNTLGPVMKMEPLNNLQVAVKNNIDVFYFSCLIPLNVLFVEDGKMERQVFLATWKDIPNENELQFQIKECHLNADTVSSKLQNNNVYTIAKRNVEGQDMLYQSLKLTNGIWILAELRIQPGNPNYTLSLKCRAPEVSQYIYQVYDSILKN
The nature of test [12]: yeast V-ATPase proton transport modulators, S. cerevisiae, pHLuorin, HTS validation (AID 504600; in the data active = response above about 15%;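 note: plate controls were DMSO for no effect and reference compound for full effect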). As to conditions: S. cerevisiae pHLuorin cytosolic pH, at 10 µM, stronger effect = higher value.
Test [13] deals with anti-desmoglein-3 scFv antibody binding to human DSG3. The experiment in a line: inhibitors of anti-DSG3 scFv binding to DSG3, pilot screen, biochemical, validation compound set, bead-based, flow cytometry (AID 588368;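 active = binding below the plate cutoff, the plate median minus 3 SD, with a reading above zero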;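 note: signal is the median channel fluorescence of bead-bound GFP antibody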). The conditions noted are these: Protein G beads, DSG3-Fc, scFv-GFP binding, at 10 µM, stronger effect = lower value.
A short description of test [14]: inhibitors of fungal efflux pumps CDR1, CDR2, MDR1, pilot screen, validation compound set, multiplex, phenotypic (AID 588506;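 active = efflux inhibition above 0.42, the validation set average plus 4 SD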;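 note: Nile Red retained in cells so higher fluorescence means more efflux inhibition; 0 = negative control wells and 1 = enniatin B 25 µM full block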). As to conditions: S. cerevisiae pump-expressing triplex, Nile Red efflux flow cytometry; at 10 µM; stronger effect = higher value; the pumps come from Candida albicans.
Test [15] has as its target ATP-binding cassette sub-family B member 6 (Homo sapiens) (UniProt Q9NP58). The experiment in a line: ABCB6 transporter inhibitors, pilot screen, K562-ABCB6 cells, flow cytometry, validation set (AID 588550;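 active = inhibition above the screen-wide mean plus 3 SD, about 51%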;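 note: 0% = DMSO wells and 100% = benzethonium chloride 70 µM positive control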). As to conditions: K562-ABCB6 porphyrin accumulation, 1 h, at 10 µM, stronger effect = higher value.
Test [16] in a line: promoters of myeloid differentiation in arrested cells, primary screen, cell-based, GFP/MAC1 double positive, flow cytometry, validation set (AID 588685;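 active = differentiation response of at least 50%, scaled between solvent and reference control, from cells with both markers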;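 note: compound exposure lasts four days before antibody staining and flow analysis; 0% = DMSO wells and 100% = 5 µM fulvestrant positive control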). The conditions noted are these: ER-HoxA9 marrow cells, stronger effect = higher value, normalized: vehicle 0, fulvestrant 100.

ATP-binding cassette sub-family B member 6 (Homo sapiens), sequence (Q9NP58 whole entry, looked up): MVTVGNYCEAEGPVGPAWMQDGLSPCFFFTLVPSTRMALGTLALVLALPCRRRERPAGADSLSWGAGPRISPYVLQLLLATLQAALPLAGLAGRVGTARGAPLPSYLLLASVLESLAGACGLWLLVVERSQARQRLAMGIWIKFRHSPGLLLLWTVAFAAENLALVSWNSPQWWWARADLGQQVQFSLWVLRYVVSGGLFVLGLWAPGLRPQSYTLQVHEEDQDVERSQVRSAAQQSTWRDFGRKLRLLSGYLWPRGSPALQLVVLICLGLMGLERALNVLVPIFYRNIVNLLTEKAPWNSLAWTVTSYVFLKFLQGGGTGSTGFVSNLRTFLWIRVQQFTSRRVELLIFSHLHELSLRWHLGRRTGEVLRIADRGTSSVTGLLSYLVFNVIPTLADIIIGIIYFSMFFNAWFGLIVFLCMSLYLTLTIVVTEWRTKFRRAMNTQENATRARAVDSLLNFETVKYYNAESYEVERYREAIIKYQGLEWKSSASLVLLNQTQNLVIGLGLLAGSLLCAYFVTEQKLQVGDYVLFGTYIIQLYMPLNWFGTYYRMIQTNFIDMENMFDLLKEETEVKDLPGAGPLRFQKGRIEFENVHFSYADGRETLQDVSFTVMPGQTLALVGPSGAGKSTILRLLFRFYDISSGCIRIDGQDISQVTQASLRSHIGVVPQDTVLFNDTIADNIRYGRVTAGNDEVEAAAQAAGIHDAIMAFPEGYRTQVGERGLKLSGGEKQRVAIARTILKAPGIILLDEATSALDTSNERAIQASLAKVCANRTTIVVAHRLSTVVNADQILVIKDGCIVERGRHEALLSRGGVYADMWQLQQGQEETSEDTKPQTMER

`Cc1ccccc1C(=O)Nc1ccccc1C(=O)NCC(C)C`: the percent of DMSO control GFP in test [1] was 100% (inactive). Besides, the figures for the GFP response vs DMSO in test [2] and in test [4] were 107% (inactive) and 118% (inactive), respectively. In addition, the percent response of DMSO control in test [3] was 104% (inactive). Besides, in [5], the GFP response, % of DMSO is 108% (inactive). In test [6], this compound gave a double positive events of 63.7%. In test [6], the vesicle binding response is 208% (inactive). The inhibition was 7.4% (inactive) in test [7], 35.6% (inactive) in test [11] and -1% (inactive) in test [15]. In addition, the superoxide response (% of plate) in test [8] was 118% (inactive). Moreover, the aptamer binding inhibition in test [9] was 3% (inactive). The response in test [10] was -22.2% (inactive); in test [12], -2.23% (inactive). Also, the binding (% of control) in test [13] was 99.9% (inactive). In addition, the efflux inhibition (fraction of control) in [14] was 0 (inactive). For the same compound, in test [16], the differentiation response was 2.89% (inactive).
On to `COc1ccc(CCNC(=O)c2ccc(Cl)cc2)cc1OC`, for which the percent of DMSO control GFP in test [1] is 103% (inactive). Besides, the GFP response vs DMSO in [2] is 109% (inactive); in test [4], 121% (inactive). Moreover, the percent response of DMSO control in test [3] is 107% (inactive). Further, the GFP response, % of DMSO in [5] is 111% (inactive). The compound also gave a double positive events in [6] of 59.6%. The vesicle binding response in [6] is 196% (inactive). In addition, the inhibition was 2.93% (inactive) in test [7], -0.98% (inactive) in test [11] and -7% (inactive) in test [15]. Besides, the superoxide response (% of plate) in [8] is 107% (inactive). In test [9], the aptamer binding inhibition is -1% (inactive). In addition, the results for the response in [10] and in [12] were 6.98% (inactive) and -0.59% (inactive), respectively. For the same compound, the binding (% of control) in test [13] was 104% (inactive). Further, in test [14], the efflux inhibition (fraction of control) is 0.39 (inactive). Moreover, the differentiation response in test [16] was -17.7% (inactive).
For `CCCC(=O)Nc1ncnc2c1ncn2[C@@H]1O[C@@H]2COP(=O)(O)O[C@H]2[C@H]1OC(=O)CCC`, the percent of DMSO control GFP in test [1] is 97.7% (inactive). Also, the figures for the GFP response vs DMSO in test [2] and in test [4] were 130% (inactive) and 96.3% (inactive), respectively. Besides, the percent response of DMSO control in test [3] is 97.9% (inactive). Moreover, the GFP response, % of DMSO in [5] was 94.7% (inactive). In test [6], the double positive events came out at 61%. The vesicle binding response in test [6] was 131% (inactive). In addition, the results for the inhibition in test [7], in test [11] and in test [15] were 4.52% (inactive), -3.95% (inactive) and 7% (inactive), respectively. Further, the superoxide response (% of plate) in test [8] is 96.8% (inactive). The aptamer binding inhibition in test [9] was 3% (inactive). Further, the values for the response in test [10] and in test [12] were -6.04% (inactive) and 1.56% (inactive), respectively. Besides, in test [13], the binding (% of control) was 98.3% (inactive). Further, the efflux inhibition (fraction of control) in [14] was -0.06 (inactive). For the same compound, the differentiation response in test [16] is 5.73% (inactive).
As for `O=c1[nH]cnc2[nH]ncc12`, the percent of DMSO control GFP in [1] is 103% (inactive). Further, the results for the GFP response vs DMSO in test [2] and in [4] were 103% (inactive) and 90.4% (inactive), respectively. Further, the percent response of DMSO control in test [3] is 96.5% (inactive). The GFP response, % of DMSO in test [5] was 95% (inactive). In test [6], this compound registered a double positive events of 55.6%. In test [6], the vesicle binding response is 154% (inactive). The inhibition was 15% (inactive) in [7], 2.53% (inactive) in test [11] and -64% (inactive) in test [15]. Further, the superoxide response (% of plate) in [8] is 98% (inactive). Besides, the aptamer binding inhibition in test [9] was 0% (inactive). Moreover, the response in test [10] is -2.08% (inactive); in test [12], -1.12% (inactive). For the same compound, the binding (% of control) in test [13] is 103% (inactive). The efflux inhibition (fraction of control) in [14] is 0.005 (inactive). Also, the differentiation response in test [16] was 7.13% (inactive).
